About 79,000 compounds went through this panel and 15% of them were active in at least one assay; those are over-represented in the sample as a whole. Active and inactive are the calls of the source. No stated cut-off is given here; in the data, active means growth inhibition above about 70%; inactive means the rest.
What was measured:
[1] = NCI Yeast Anticancer Drug Screen. Data for the rad50 strain (AID 155);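 further: 0% = growth of vehicle-only cultures of the same strain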; conditions: S. cerevisiae rad50 strain growth inhibition; at 50.0 µM; stronger effect = higher value
In short: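 Cells are treated with compound, grown, and their growth is then scored against vehicle-only cultures of the same repair-deficient yeast strain.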

[2] = NCI Yeast Anticancer Drug Screen. Data for the mec2-1 strain (AID 157); conditions: S. cerevisiae mec2-1 strain, at 50.0 µM, stronger effect = higher value
In short: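 Strain: mec2-1 (DNA repair/cell cycle alteration). Compound exposure, then growth measured; inhibition expressed relative to vehicle.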

[3] = NCI Yeast Anticancer Drug Screen. Data for the sgs1 mgt1 strain (AID 161);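 further: 0% = growth of cultures given vehicle only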; conditions: S. cerevisiae sgs1 mgt1 strain, at 50.0 µM, stronger effect = higher value
In short: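 Inhibition of yeast growth, normalised to vehicle-treated controls, is reported for a strain bearing genetic alterations in DNA damage repair.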

[4] = NCI Yeast Anticancer Drug Screen. Data for the cln2 rad14 strain (AID 165);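 further: 0% = growth equal to vehicle treated cultures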; conditions: S. cerevisiae cln2 rad14 strain, at 50.0 µM, stronger effect = higher value
In short: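 Compounds are applied to the cln2 rad14 yeast strain, and growth is then compared with that of vehicle-treated cultures to give inhibition.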

[5] = NCI Yeast Anticancer Drug Screen. Data for the bub3 strain (AID 167); conditions: S. cerevisiae bub3 mutant strain, at 50.0 µM, stronger effect = higher value
In short: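 Part of a panel of yeast mutants defective in DNA damage repair or cell cycle regulation. Each strain is grown with compound, and inhibition is calculated relative to solvent-treated cultures.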

[6] = NCI Yeast Anticancer Drug Screen. Data for the mlh1 rad18 strain (AID 175); conditions: S. cerevisiae mlh1 rad18 strain growth inhibition; at 50.0 µM; stronger effect = higher value
In short: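 Read-out is yeast growth inhibition, calculated against vehicle-only controls. The compound was applied to a strain engineered with DNA damage repair alterations.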

Measured: growth inhibition

CCCCCC(/C=C/[C@@H]1[C@H]2CC(=O)O[C@H]2C[C@H]1N1CCOCC1)OC1CCCO1 (stereo partly specified)
inactive: [1] 0.2% | [2] -6.3% | [3] 11.8% | [4] -35.1% | [5] -29.6% | [6] 11.8%

CC1CCS(=O)(=O)C1 (stereo unspecified)
inactive: [1] -12.8% | [2] -23.1% | [3] -35.9% | [4] 6.8% | [5] -8.4% | [6] -10.1%

N#Cc1cnc(=S)n(-c2cc(C(F)(F)F)cc(C(F)(F)F)c2)c1N
inactive: [1] 5.7% | [2] -10.9% | [3] 15.9% | [4] 11.7% | [5] 8.85% | [6] 11.5%

COc1ccc(C(O)c2ccccc2C(=O)Nc2ccccc2)cc1 (stereo unspecified)
inactive: [1] -4.95% | [2] -9.7% | [3] -18.2% | [4] -21.9% | [5] -3.35% | [6] -3.9%

COc1nc2cc(C)c(C)cc2n1C1OC(CO)C(O)C1O (stereo unspecified)
inactive: [1] -12.6% | [2] 16.4% | [3] 6.95% | [4] -8.3% | [5] -0.9% | [6] -7%

Brc1cc(Br)cc(-c2nnc(-c3cccc4ccccc34)o2)c1
inactive: [1] -14.1% | [2] -16.4% | [3] 0.25% | [4] 24.1% | [5] 10.2% | [6] -4.65%

OC(Cc1cccnc1)(c1ccccc1)c1cccc2ccccc12 (stereo unspecified)
inactive: [1] 12.3% | [2] 13.8% | [3] -2.3% | [4] 7.45% | [5] 10.5% | [6] 13.9%

CCN(CC)CCNC(=O)Cc1cc(O)c2c(c1O)C(=O)c1ccccc1C2=O
inactive: [2] 5% | [4] 40.9% | [5] 6.1% | [6] 51.5%
active: [1] 73% | [3] 76.8%

CC(=O)OC1COC(n2c(O)c(N=NC(N)=S)c3cc(Br)ccc32)C(OC(C)=O)C1OC(C)=O (stereo unspecified)
inactive: [1] 41.1% | [2] 8.2% | [3] 46.2% | [4] -34.2% | [5] 27.1% | [6] 31.1%

Cn1c2c(c3ccccc31)CCN=C2C1CCCOC1=O (stereo unspecified)
inactive: [1] -27.6% | [2] -54.2% | [3] -21.1% | [4] -17.5% | [5] -9.3% | [6] -39.1%

Cn1nc(NC(=O)c2cc(N)nn2C)cc1C(=O)Nc1ccc2cc(S(=O)(=O)O)cc(S(=O)(=O)O)c2c1
inactive: [1] -14.1% | [2] -16.7% | [3] -10.3% | [4] 7.65% | [5] 13.7% | [6] -3%

N#Cc1ccccc1/C=N/O
inactive: [1] 0.15% | [2] -6.55% | [3] -8.75% | [4] 0.95% | [5] -18.4% | [6] -14.1%

CCOc1ccccc1C(=O)O
inactive: [1] 13.2% | [2] 6% | [3] 14.2% | [4] 11.4% | [5] -12.1% | [6] 11.4%

O=CSC(=Nc1ccc(Cl)cc1)NC(=O)COc1ccc(Cl)cc1
inactive: [1] 5.05% | [2] -21.4% | [3] 58.9% | [4] -22.4% | [5] 33.3% | [6] 12.3%

C=C1CN(C(=O)NCCCl)C1
inactive: [1] 10.6% | [2] 17.4% | [3] 4.15% | [4] -11.3% | [5] 4.1% | [6] -7.8%

CCOC(=O)c1cc2cc([N+](=O)[O-])ccc2[nH]1
inactive: [1] 10% | [2] 9.5% | [3] 0% | [4] 5.65% | [5] -7.2% | [6] 16.4%

COC1=C(OCc2ccccc2)C(=O)OC1C(O)CO (stereo unspecified)
inactive: [1] -3.1% | [2] 11.4% | [3] 0.5% | [4] -1.3% | [5] -7.55% | [6] -12%

CCC(O)(c1ccccc1)c1ccccc1
inactive: [1] 1.7% | [2] 3.5% | [3] -5.65% | [4] 4.15% | [5] -19.8% | [6] -4.8%

Cc1nc2ccc(S(=O)(=O)Nc3ccccn3)cc2c(=O)n1NS(=O)(=O)c1ccccn1
inactive: [1] 42.6% | [2] 12.1% | [3] 12% | [4] 22.8% | [5] -14.2% | [6] 26.4%

O=C1NCCS(=O)(=O)N2CCC[C@@H]12
inactive: [1] 54.4% | [2] -20% | [3] 5.1% | [4] 21.4% | [5] -19.6% | [6] -14.9%

CCOC(NCc1ccc(OC)c(OC)c1)OCC
inactive: [1] 3.6% | [2] -11.8% | [3] 6.45% | [4] 3.55% | [5] 17.1% | [6] 11.3%

Cc1cc(N)ccc1N=Nc1ccc(S(=O)(=O)CCOS(=O)(=O)O)cc1
inactive: [1] 10.9% | [2] -7.5% | [3] -6.8% | [4] -4.65% | [5] -37.1% | [6] -74.7%

C1CCC(C2CCC(C3CCCCC3)CC2)CC1 (stereo unspecified)
inactive: [1] -14.1% | [2] -8.75% | [3] -9.55% | [4] -45.6% | [5] 6.35% | [6] 6.15%

CCOC(=O)NC(Nc1ccc(Cl)cn1)(C(F)(F)F)C(F)(F)F
inactive: [1] -25.9% | [2] -12.5% | [3] -52.5% | [4] -25.3% | [5] -21.6% | [6] -76.2%

CCCCCCC(=O)NC(O)C(Cl)(Cl)C(C)Cl (stereo unspecified)
inactive: [1] 1.1% | [2] -6.6% | [3] -6.2% | [4] -56.8% | [5] -19.8% | [6] 4.1%

O=C1NC2NC(=O)NC2N1 (stereo unspecified)
inactive: [1] 6.6% | [2] -27.1% | [3] -3% | [4] -9.6% | [5] -2.05% | [6] 10.2%

CCC(C(O)c1ccc(Cl)cc1)[N+](=O)[O-] (stereo unspecified)
inactive: [1] 29.9% | [2] 21.7% | [3] 35.9% | [4] 3.05% | [5] 4.65% | [6] 43.7%

O=Cc1ccc2ccocc1-2
inactive: [1] 9.15% | [2] 14.8% | [3] -27.6% | [4] -11.8% | [5] -20.7% | [6] -41.2%

CN(C)c1ccc(C=C2C(=O)CC(C)(C)CC2=O)cc1
inactive: [1] 12.5% | [2] 10.2% | [3] 23.1% | [4] 16.1% | [5] 5.85% | [6] -8.4%

CCCCOC(=O)Nc1ccccc1OCC
inactive: [1] 6.7% | [2] -19.8% | [3] -0.35% | [4] -48.4% | [5] -20.5% | [6] -11.2%

CC(C(=O)O)[C@H]1CC[C@H]2[C@@H]3CCC4=CC(=O)CC[C@]4(C)[C@H]3CC[C@]12C (stereo partly specified)
inactive: [1] -3.5% | [2] -5.7% | [3] 7.15% | [4] -46.9% | [5] 2.5% | [6] -10.2%

CC(C)C(N)C(=O)Nc1nncs1 (stereo unspecified)
inactive: [1] 11.6% | [2] -2.15% | [3] -8% | [4] -10.1% | [5] -33.6% | [6] -28.6%

COC1C2CCC1C(N=O)C2Br (stereo unspecified)
inactive: [1] -23.2% | [2] 3.75% | [3] -3.1% | [4] -44.9% | [5] 0.65% | [6] -14.7%

CC(C)CN(CC(C)C)C(=O)C1CCCC[C@@H]1C(=O)O (stereo partly specified)
inactive: [1] 16.9% | [2] 15.2% | [3] 5.8% | [4] 18.7% | [5] 16.4% | [6] 22.4%

CCCCC1(C#Cc2ccccc2)Sc2ccccc2N1C (stereo unspecified)
inactive: [1] -9.9% | [2] -8.45% | [3] 9.25% | [4] -21.9% | [5] -7.9% | [6] 2.25%

O=S(=O)(c1ccccc1)C1CCCC1
inactive: [1] -12.2% | [2] 8.9% | [3] -1.85% | [4] -11.8% | [5] -6.7% | [6] -2.9%

O=c1ccc2ccc(-c3cnc(O)[nH]c3=O)oc-2c1
inactive: [1] 25.6% | [2] 2.05% | [3] 5.35% | [4] 1.4% | [5] 2.25% | [6] 10.3%

CC(=O)[O-].O=S(=O)(Nc1ncccn1)c1ccc(N=Cc2ccccc2O)cc1.O=S(=O)(Nc1ncccn1)c1ccc(N=Cc2ccccc2O)cc1.[Co+2]
inactive: [1] 25.4% | [2] 23.2% | [3] 26.6% | [4] 27.7% | [5] 32.2% | [6] 25.1%

C[n+]1c(-c2ccc(/C=N/NC(=O)C(=O)N/N=C/c3ccc(-c4cn5ccsc5[n+]4C)cc3)cc2)cn2ccsc21
active: [1] 85.5% | [2] 88% | [3] 86.8% | [4] 76.6% | [5] 88.7% | [6] 86.5%

CC1c2ncnc(N)c2CN1C(=O)c1ccccc1 (stereo unspecified)
inactive: [1] 4.55% | [2] -6.85% | [3] -3.15% | [4] -20.2% | [5] 6.75% | [6] -4.55%

O=S(=O)(CCN1CCCCC1)c1ccc(F)cc1
inactive: [1] 21.4% | [2] -12.5% | [3] 3.05% | [4] -10.8% | [5] 2.4% | [6] 9.95%

Source: PubChem BioAssay (NCI)
